# Activity calls are given as the source filed them.
# Tests used:
# Albumin (Bos taurus) = Albumin (Bos taurus) (UniProt P02769); assay: bovine serum albumin binders on microarray, profiling panel, artefact control for SMM control protein annotation, biochemical, small-molecule microarray, Alexa647 label, 635/667 nm fluorescence (AID 1118); conditions: BSA-A647 binding, fluorescence 635 nm, higher = more signal;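 further: score merges 667 nm emission intensity and signal-to-noise per printed compound spot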
# Chain of Albumin (Bos taurus) (P02769 whole entry, looked up): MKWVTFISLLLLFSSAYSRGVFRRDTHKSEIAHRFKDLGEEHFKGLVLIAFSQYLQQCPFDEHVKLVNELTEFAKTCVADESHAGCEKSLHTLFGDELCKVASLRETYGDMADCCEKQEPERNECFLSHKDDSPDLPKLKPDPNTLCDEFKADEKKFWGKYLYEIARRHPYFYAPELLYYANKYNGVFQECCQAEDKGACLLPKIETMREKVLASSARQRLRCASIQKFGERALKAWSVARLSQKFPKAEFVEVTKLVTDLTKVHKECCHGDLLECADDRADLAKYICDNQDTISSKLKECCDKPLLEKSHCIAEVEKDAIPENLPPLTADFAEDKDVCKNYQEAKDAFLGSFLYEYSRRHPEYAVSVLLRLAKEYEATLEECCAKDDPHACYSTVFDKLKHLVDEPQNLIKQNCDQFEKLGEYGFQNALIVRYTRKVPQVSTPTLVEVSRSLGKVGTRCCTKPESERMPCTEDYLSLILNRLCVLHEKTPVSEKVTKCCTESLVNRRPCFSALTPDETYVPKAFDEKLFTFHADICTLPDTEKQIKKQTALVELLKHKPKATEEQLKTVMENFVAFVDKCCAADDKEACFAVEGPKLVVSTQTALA
# [1] = small-molecule microarray binders of probe aXIP, primary screen, biochemical, NeuroSMM set, 635/667 nm fluorescence (AID 1119); conditions: higher = more signal, called active from +8 up or from −8 down;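 further: probe is the protein aXip251-270 applied at 1 µg/mL to compound-printed slides; binding of probe to printed compounds measured as 667 nm fluorescence plus signal to noise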
# [2] = small-molecule binders of probe aNOTCH3, primary screen, biochemical, small-molecule microarray, 635/667 nm fluorescence (AID 1120); conditions: higher = more signal;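 further: probe is a biotin-tagged antibody raised against NOTCH3 rather than NOTCH3 protein; score merges spot fluorescence near 667 nm with spot signal to noise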
# [3] = small-molecule binders of probe aNOTCH2, primary screen, biochemical, small-molecule microarray, 635/667 nm fluorescence (AID 1121); conditions: higher = more signal;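 further: score merges feature fluorescence read at 667 nm with its signal to noise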
# [4] = target: Carbonic anhydrase 2 (Homo sapiens) (UniProt P00918); assay: CAII small-molecule binders, profiling panel, biochemical, small-molecule microarray, Alexa647-labelled CAII (AID 1122); conditions: CAII-A647 binding fluorescence, higher = more signal
# [5] = COS7 lysate on small-molecule microarray, probe aHis, 635 nm (AID 1123); conditions: COS7 cell lysate, fluorescence, higher = more signal;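 further: z-score combines 667nm fluorescence intensity with signal-to-noise per printed compound spot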
# [6] = compound binding in COS7 lysate, probe aLAP1, primary screen, cell lysate, small-molecule microarray (AID 1124); conditions: probe aLAP1, fluorescence, higher = more signal;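 further: lysate comes from COS7 cells expressing LAP1 and is applied at 0.3 µg/mL; score merges spot fluorescence near 667 nm with signal-to-noise over triplicate slides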
# Sam68 (KHDRBS1) = assay: Sam68 small-molecule binders, primary screen, biochemical, small-molecule microarray, 635 nm fluorescence (AID 1125); conditions: small-molecule microarray binding, higher = more signal;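 further: score merges 667 nm channel intensity with signal to noise over triplicate slides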
# [7] = test system: Chordin-like protein 2 (CHRDL2); assay: CHRDL2 small-molecule binders, primary screen, biochemical, small-molecule microarray, 635 nm fluorescence (AID 1126); conditions: small-molecule microarray binding, fluorescence 635 nm; higher = more signal;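 further: printed compound slides probed with Chrdl2 protein at 4 µg/mL for 1 h at 4 C; score merges 667 nm emission intensity with signal to noise over three replicate slides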
# [8] = target: Concanavalin-A (Canavalia ensiformis) (UniProt P02866); assay: ConA small-molecule binders, primary screen, artefact control for SMM control protein annotation, biochemical, small-molecule microarray, Alexa647 label, 635 nm (AID 1127); conditions: ConA-A647 binding fluorescence, higher = more signal;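 further: z combines 667 nm emission intensity with signal-to-noise across three replicate slides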
# Chain of Concanavalin-A (Canavalia ensiformis) (P02866 whole entry, looked up): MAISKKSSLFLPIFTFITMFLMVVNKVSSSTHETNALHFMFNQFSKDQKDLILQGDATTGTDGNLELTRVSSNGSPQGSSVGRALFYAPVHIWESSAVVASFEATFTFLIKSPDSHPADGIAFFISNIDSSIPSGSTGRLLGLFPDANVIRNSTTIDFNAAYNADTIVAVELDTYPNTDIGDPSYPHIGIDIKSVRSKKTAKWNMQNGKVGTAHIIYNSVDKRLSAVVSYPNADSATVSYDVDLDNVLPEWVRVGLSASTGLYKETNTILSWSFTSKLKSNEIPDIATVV
SMILES,composite z-score (Albumin (Bos taurus)),composite Z-score [1],composite z-score [2],composite z-score [3],composite z-score [4],composite z-score [5],composite z-score [6],composite z-score (Sam68 (KHDRBS1)),composite z-score [7],composite z-score [8]
CC(C)c1ccc(NN2C(C(O)c3ccccc3)C=CC3C(=O)N(c4ccccc4)C(=O)C32)cc1 (stereo not given),0.834,-0.175 (inactive),0.216,-0.0194,0.574,1.79,-0.191,1.32,-0.747,1.12
CC1CC/C=C\[C@H]2OC34C=CCN(CCN5CCOCC5)C(=O)[C@H]3N(C(CO)C(C)C)C(=O)[C@@H]4C2C(=O)O1 (stereo not given in full),-0.466,0.769 (inactive),-0.111,-0.0837,0.854,0.214,1.47,0.889,-0.571,0.475
C=C(CCCC)/C(=C/C[C@@H](OC(C)=O)c1cccc(OCCO)c1)c1cc(C(=O)OC)ccc1OC,0.119,0.303 (inactive),-0.0131,-0.168,0.561,-0.22,-0.247,0.71,-0.0137,-0.656
Cc1ccc(S[C@]2(C(=O)NC(C)C)CC(=O)N(Cc3ccccc3)[C@@H]2c2ccc(CO)cc2)cc1,0.161,0.339 (inactive),-0.333,-0.0451,0.445,-0.0367,-0.915,-0.76,-1.31,-1.06
C[C@]1(C(=O)NC2CC2)c2ccccc2C(=O)N(Cc2cc(F)cc(C(F)(F)F)c2)[C@H]1c1ccc(CO)cc1,-0.1,0.004 (inactive),-0.368,-0.164,0.759,2.23,0.522,-0.0456,-1.61,-0.0372
O=C1NC(=O)C2C1C=CC(C(O)c1ccc(F)cc1)N2Nc1ccc(Cl)cc1Cl (stereo not given),0.369,1.69 (inactive),0.0488,-0.0113,0.732,2.4,0.591,0.246,-0.242,-0.345
[N-]=[N+]=Nc1ccccc1C[C@@]1(C(=O)NCc2ccccc2)N=C(c2ccc(OCCCO)cc2)O[C@@H]1c1ccccc1,0.747,0.157 (inactive),0.446,0.309,0.645,1.99,0.692,1.3,0.621,0.775
CC(C)C(=C=CC[C@H](O)c1cccc(OCCO)c1)C[C@H](O)c1ccccn1,0.481,-0.128 (inactive),-0.0647,-0.146,0.811,0.48,0.182,0.353,-0.0719,0.13
COC(=O)[C@@]1(Cc2ccc(OC)cc2)[C@@H]2[C@@H](CC(=O)[C@H]2CC(=O)C(=O)N(C)C)CN1C(=O)c1ccccc1,0.964,0.289 (inactive),1.52,0.732,0.617,3.17,0.505,1.32,-0.875,1.13
C=CCOC(=O)[C@@H]1[C@H]2C(=O)O[C@H](c3ccccc3)[C@H](c3ccccc3)N2[C@H](c2ccc(OCCOC(=O)[C@H]3C[C@H]4C(=O)N[C@@H](CCCCN(C)C)C(=O)N4[C@H]3c3cccc(OCCO)c3)cc2)[C@@]12C(=O)Nc1ccccc12,0.172,0.597 (inactive),-0.2,0.0018,0.656,0.668,0.781,0.846,0.0523,0.682
C[N+](C)(C)CCCC[C@@H]1NC(=O)[C@H]2C[C@@H](C(=O)O)[C@@H](c3ccc(O)cc3)N2C1=O,-0.804,-0.55 (inactive),-0.165,-0.104,0.704,1.4,0.606,0.744,0.616,0.905
COCCOC(=O)N1C(=O)[C@@]2(c3cc(C#CCCO)ccc31)[C@H](C(=O)N1CCN(c3ncccn3)CC1)[C@H]1C(=O)O[C@H](c3ccccc3)[C@H](c3ccccc3)N1[C@@H]2c1ccc(OCCO)cc1,0.788,-0.265 (inactive),0.199,-0.0817,0.621,2.13,0.419,1.29,0.372,1.12
CCOC(=O)C[C@H]1[C@H](OC(=O)c2cc3ccccc3oc2=O)[C@@H](NC(=O)c2ccc(-c3ccccc3)cc2)c2cc(OCCCO)ccc2N1C(=O)Cc1ccc(OC)cc1,0.0146,0.243 (inactive),0.213,-0.0578,0.383,1.07,0.774,0.864,0.346,0.833
C#CCN(C(=O)OC(C)(C)C)[C@H](CO)c1ccccc1,0.632,0.32 (inactive),-0.0043,-0.146,0.0604,0.125,0.183,0.689,0.105,0.0388
COc1cc(Cc2cc3c(c(CCc4ccccc4)n2)[Si](C(C)C)(C(C)C)O[C@H]3c2ccccc2)cc(OC)c1OC,-0.405,-0.0849 (inactive),-0.15,-0.181,-0.128,-0.178,-0.177,-0.361,0.06,0.562
COC(=O)[C@@]1(Cc2ccc(F)cc2)[C@H]2c3cc(C(=O)N(C)C)n(Cc4ccsc4Br)c3C[C@H]2CN1C(=O)c1ccccc1,0.745,-0.857 (inactive),1.88,1.08,0.938,2.95,1.65,0.0161,-0.0576,1.13
CN(C)CCCCNC(=O)[C@H]1C[C@H]2C(=O)N[C@@H](CCCCN(C)C)C(=O)N2[C@H]1c1ccc(O)cc1,-0.155,0.151 (inactive),-0.0918,-0.0262,0.518,-0.28,0.224,-0.093,1.15,0.224

SMILES,composite z-score (Albumin (Bos taurus)),composite Z-score [1],composite z-score [2],composite z-score [3],composite z-score [4],composite z-score [5],composite z-score [6],composite z-score (Sam68 (KHDRBS1)),composite z-score [7],composite z-score [8]
CC(C)C[C@@H]1NC(=O)[C@@H]2C[C@H](C(=O)NCCCCCNC(=O)CS)[C@H](c3ccc(O)cc3)N2C1=O,-0.0368,-0.442 (inactive),-0.101,-0.104,0.36,2.1,-0.646,0.92,0.652,0.374
C=CCN1C(=O)[C@@]2(O[C@@H](CCO)[C@H]([Si](C)(C)c3ccc(OC)cc3)[C@H]2C)c2cc(N3CCCCC3=O)ccc21,0.446,0.734 (inactive),0.239,-0.108,0.429,1.17,0.0635,0.702,0.285,0.901
COC(=O)[C@@]1(Cc2ccc(F)cc2)[C@H]2c3cc(C(=O)N(C)C)n(CCF)c3C[C@H]2CN1C(=O)c1ccccc1,0.914,0.312 (inactive),-0.0044,0.057,0.733,2.6,0.89,0.706,-0.411,0.476
C=C(COC)C(=O)CC[C@@H](OC(=O)c1ccccc1-c1ccccc1C(=O)O)c1ccccc1OCCO,-0.597,0.49 (inactive),-0.122,-0.0174,0.531,-0.381,1.67,0.448,0.538,0.0185
CCOC(=O)C[C@H]1[C@H](OC(=O)Cc2ccc3c(c2)OCO3)[C@@H](NC(=O)CC(C)C)c2cc(OCCCO)ccc2N1C(=O)c1ccc2ccccc2n1,0.808,0.0066 (inactive),0.121,-0.162,-0.107,0.26,-0.0904,0.797,0.386,0.369
COCCOC(=O)N1C(=O)[C@@]2(c3cc(C#CCNC(N)=O)ccc31)[C@H](C(=O)N1CCN(c3ncccn3)CC1)[C@H]1C(=O)O[C@H](c3ccccc3)[C@H](c3ccccc3)N1[C@@H]2c1ccc(O)cc1,0.526,-0.453 (inactive),-0.457,-0.292,0.371,-0.864,0.555,-0.396,-0.956,-0.785
CN1C(=O)C2CC=C(C3=CCO[C@@H]3[C@H]3CCCN3S(=O)(=O)c3ccccc3[N+](=O)[O-])CC2C1=O (stereo not given in full),0.811,0.0129 (inactive),-0.0647,-0.106,-0.0199,0.205,-0.065,-0.7,-0.537,-0.65
CCOC(=O)C[C@H]1[C@H](OC(=O)c2ccccc2-c2ccccc2)[C@@H](NC(=O)CC(C)C)c2cc(OCCCO)ccc2N1C(=O)c1ccccc1,0.079,0.305 (inactive),-0.0406,-0.0698,0.742,0.429,-0.161,0.207,0.389,0.125
CC(C)[Si](C#Cc1ccccc1)(O[C@H](c1ccccc1)c1cn(Cc2ccccc2)nn1)C(C)C,0.939,0.708 (inactive),-0.127,-0.189,0.57,0.467,0.471,0.879,0.664,1.17
O=C1C2C=CC(C(O)C(c3ccccc3)c3ccccc3)N(Nc3ccccc3F)C2C(=O)N1c1ccccc1 (stereo not given),1,-0.173 (inactive),0.24,-0.0386,0.612,2.99,1.02,1.31,-0.0392,0.5
Cc1ccc(S[C@]2(C(=O)NC3CC3)CC(=O)N(C3Cc4ccccc4C3)[C@@H]2c2ccc(CO)cc2I)cc1,-0.15,-0.216 (inactive),-0.283,-0.121,0.535,0.897,1.68,-0.5,-0.486,0.0714
Cc1ccc(S[C@]2(C(=O)NCc3ccccc3)CC(=O)N(Cc3ccccc3C(F)(F)F)[C@@H]2c2ccc(CO)cc2I)cc1,0.269,-0.915 (inactive),-0.242,-0.0417,0.815,1.2,1.04,-0.0245,-0.175,-0.546
O=C1c2ccccc2[C@](Cc2ccccc2I)(C(=O)NCCN2CCOCC2)[C@H](c2ccc(CO)cc2)N1Cc1ccccc1C(F)(F)F,0.543,-0.0238 (inactive),-0.0014,-0.0771,0.594,2.09,0.329,1.29,-0.408,1.13
[N-]=[N+]=NCc1ccccc1[C@H]1OC(c2ccc(OCCCO)cc2)=N[C@@]1(CCS(=O)(=O)c1ccccc1)C(=O)NCCN1CCOCC1,0.888,0.516 (inactive),0.596,0.163,0.621,2.76,0.654,1.3,-0.222,0.944
COCCCNC(=O)[C@]1(Cc2ccccc2N=[N+]=[N-])N=C(c2ccc(OCCCO)cc2)O[C@@H]1c1ccccc1,0.894,0.522 (inactive),0.619,0.308,0.304,2.85,0.536,1.3,-0.586,1.11
COC(=O)[C@@]1(Cc2ccc(F)cc2)[C@H]2c3cc(C(=O)N(C)C)n(Cc4cccc5ccccc45)c3C[C@H]2CN1C(=O)c1ccccc1,0.617,0.0828 (inactive),0.223,0.168,0.86,4.13,0.881,0.343,-0.967,0.162

# Source: PubChem BioAssay
